# From the supplement of paper PMC9177965
# Test system: HT29 RNF43 G659fs (RNF43 659mut, CRISPR-edited)
# Assay: cell viability activity relative to DMSO (negative = inhibition); higher = more viable cells (less growth inhibition)
# Conditions: 5 µM; 96 h
# Protocol: (§1)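 Broad Repurposing Library primary screen at a single dose of 5 uM. HT29 sg-Ctrl and HT29 RNF43 G659fs CRISPR-edited isogenic cells were seeded at 2500 cells/well in 384-well plates in duplicate and treated for 96 h. Viability was read by CellTiter-Glo and reported as % activity relative to DMSO, with MG132 as the positive control (negative = growth inhibition).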
row,Structure (SMILES),cell viability activity
1,CO[C@@H](C(=O)N1Cc2[nH]nc(NC(=O)c3ccc(N4CCN(C)CC4)cc3)c2C1)c1ccccc1,-62%
2,Cc1cccc(C)c1NC(=O)CN1CCN(CCCC(c2ccc(F)cc2)c2ccc(F)cc2)CC1,-28.2%
3,CCOc1cc2ncc(C#N)c(Nc3ccc(OCc4cccc(F)c4)c(Cl)c3)c2cc1NC(=O)/C=C/CN(C)C,-30.8%
4,O=C(Nc1ccccc1-c1cn2c(CN3CCNCC3)csc2n1)c1cnc2ccccc2n1,-74.8%
5,O=C(O)c1ccccc1-c1c2cc(I)c(=O)c(I)c-2oc2c(I)c(O)c(I)cc12,-23%
6,COc1cc(OC)c(/C=C/S(=O)(=O)Cc2ccc(OC)c(OP(=O)(O)O)c2)c(OC)c1,-26.7%
7,COc1ccc(/C=C\c2cc(OC)c(OC)c(OC)c2)cc1O,-64.6%
8,Cc1cccc(Nc2nc(-c3ccncc3)cs2)c1,-85.7%
9,O=C(Nc1c[nH]nc1-c1nc2ccc(CN3CCOCC3)cc2[nH]1)NC1CC1,-72.3%
10,Cc1c(C(=O)Nc2ccc(N3CCC(N4CCOCC4)CC3)c(C#N)c2)cnn1-c1ccc(Cl)cc1,-36.4%
11,CC(=O)c1cc2c(o1)C(=O)c1ccccc1C2=O,-97.1%
12,O=C(c1c(F)ccc(NS(=O)(=O)N2CC[C@@H](F)C2)c1F)c1c[nH]c2ncc(-c3cnc(C4CC4)nc3)cc12,-66.1%
13,CC(C)c1ccc(C(=O)N=C(N)N)cc1S(C)(=O)=O,-25.7%
14,CCN(CC)CCCCNc1ncc2cc(-c3c(Cl)cccc3Cl)c(NC(=O)NC(C)(C)C)nc2n1,-49.6%
15,CCn1c(=O)c(-c2cc[nH]n2)cc2c(C)nc(N)nc21,-54.4%
16,COc1ccc(S(=O)(=O)Nc2cccnc2Nc2ccc(O)cc2)cc1,-63.9%
17,O=C(NNc1nc2cc(F)ccc2n2cccc12)c1cnccn1,-82.8%
18,C[C@H]1[C@@H](O)O[C@@H]2O[C@@]3(C)CC[C@H]4[C@H](C)CC[C@@H]1[C@@]24OO3,-30.9%
19,CCCCc1ccc2[nH]c(NC(=O)OC)nc2c1,-66.1%
20,C=CC(=O)Nc1cccc(Nc2nc(Nc3ccc(OCCOC)cc3)ncc2F)c1,-33.3%
21,CS(=O)(=O)N1CCc2c(-c3cnc(N)nc3)nc(N3CCOCC3)nc21,-53.1%
22,O=C(O)[C@]1(Cc2cccc(Nc3nccs3)n2)CC[C@@H](Oc2cccc(Cl)c2F)CC1,-24.5%

# Test system: HT29 sg-Ctrl (RNF43 wildtype)
# Assay: as above
# Conditions: 5 µM; 96 h
# Protocol: as §1
row,Structure (SMILES),cell viability activity
1,CCN(CC)CCN(Cc1ccc(-c2ccc(C(F)(F)F)cc2)cc1)C(=O)Cn1c(SCc2ccc(F)cc2)nc(=O)c2c1CCC2,-96.7%
2,C[C@H](Oc1ccc(S(C)(=O)=O)cc1C(=O)N1CCN(c2ncc(C(F)(F)F)cc2F)CC1)C(F)(F)F,-57.9%
3,C[C@@H](C(=O)O)c1ccc(-c2ccccc2)c(F)c1,-70.3%
4,CCCCCCCCCCCC[N+](C)(C)CCOc1ccccc1,-91.5%
5,CN(C)C(=O)C(CCN1CCC(O)(c2ccc(Cl)cc2)CC1)(c1ccccc1)c1ccccc1,-75.2%
6,CN1CCC(CNc2ccc3ncc(-c4cccc(OC(F)(F)F)c4)n3n2)CC1,-52.2%
7,Cc1nc(C#Cc2ccnc(Cl)c2)c(C)n1-c1ccc(OC(F)(F)F)cc1,-18.5%
8,C[C@@H](NC(=O)c1ncnc(N)c1Cl)c1ncc(C(=O)Nc2cc(C(F)(F)F)c(Cl)cn2)s1,-29.1%
9,COc1ccc(N(C)c2nc(C)nc3ccccc23)cc1,-68%
10,CCOc1ccc(Cc2nccc3cc(OCC)c(OCC)cc23)cc1OCC,-25.2%
11,Cn1cc(-c2ccncc2)c(-c2ccc(OCc3ccc4ccccc4n3)cc2)n1,-38.8%
12,CN1CCC(NC(=O)c2cc(-c3c(O)cc(O)cc3Oc3ccc([N+](=O)[O-])cc3)on2)CC1,-21.1%
13,COCCOC(=O)C1=C(C)NC(C)=C(C(=O)OC/C=C/c2ccccc2)C1c1cccc([N+](=O)[O-])c1 (centres undefined),-50.7%
14,O=c1cc(N2CCOCC2)oc2c(-c3cccc4c3sc3ccccc34)cccc12,-57.1%
15,Nc1ccccc1NC(=O)c1ccc(CNC(=O)OCc2cccnc2)cc1,-77.2%
16,CO[C@@H](C(=O)N1Cc2[nH]nc(NC(=O)c3ccc(N4CCN(C)CC4)cc3)c2C1)c1ccccc1,-55.5%
17,Cc1cccc(C)c1NC(=O)CN1CCN(CCCC(c2ccc(F)cc2)c2ccc(F)cc2)CC1,-46%
18,CCOc1cc2ncc(C#N)c(Nc3ccc(OCc4cccc(F)c4)c(Cl)c3)c2cc1NC(=O)/C=C/CN(C)C,-28.1%
19,O=C(Nc1ccccc1-c1cn2c(CN3CCNCC3)csc2n1)c1cnc2ccccc2n1,-81.8%

row,Structure (SMILES),cell viability activity
1,O=C(O)c1ccccc1-c1c2cc(I)c(=O)c(I)c-2oc2c(I)c(O)c(I)cc12,-16.3%
2,COc1cc(OC)c(/C=C/S(=O)(=O)Cc2ccc(OC)c(OP(=O)(O)O)c2)c(OC)c1,-12.1%
3,COc1ccc(/C=C\c2cc(OC)c(OC)c(OC)c2)cc1O,-58.3%
4,Cc1cccc(Nc2nc(-c3ccncc3)cs2)c1,-55.8%
5,O=C(Nc1c[nH]nc1-c1nc2ccc(CN3CCOCC3)cc2[nH]1)NC1CC1,-71.2%
6,Cc1c(C(=O)Nc2ccc(N3CCC(N4CCOCC4)CC3)c(C#N)c2)cnn1-c1ccc(Cl)cc1,-33.4%
7,CC(=O)c1cc2c(o1)C(=O)c1ccccc1C2=O,-96.4%
8,O=C(c1c(F)ccc(NS(=O)(=O)N2CC[C@@H](F)C2)c1F)c1c[nH]c2ncc(-c3cnc(C4CC4)nc3)cc12,-69%
9,CC(C)c1ccc(C(=O)N=C(N)N)cc1S(C)(=O)=O,-5.71%
10,CCN(CC)CCCCNc1ncc2cc(-c3c(Cl)cccc3Cl)c(NC(=O)NC(C)(C)C)nc2n1,-33%
11,CCn1c(=O)c(-c2cc[nH]n2)cc2c(C)nc(N)nc21,-42.2%
12,COc1ccc(S(=O)(=O)Nc2cccnc2Nc2ccc(O)cc2)cc1,-55.9%
13,O=C(NNc1nc2cc(F)ccc2n2cccc12)c1cnccn1,-88.3%
14,C[C@H]1[C@@H](O)O[C@@H]2O[C@@]3(C)CC[C@H]4[C@H](C)CC[C@@H]1[C@@]24OO3,-30%
15,CCCCc1ccc2[nH]c(NC(=O)OC)nc2c1,-76.7%
16,C=CC(=O)Nc1cccc(Nc2nc(Nc3ccc(OCCOC)cc3)ncc2F)c1,-44.1%
17,CS(=O)(=O)N1CCc2c(-c3cnc(N)nc3)nc(N3CCOCC3)nc21,-25.2%
18,O=C(O)[C@]1(Cc2cccc(Nc3nccs3)n2)CC[C@@H](Oc2cccc(Cl)c2F)CC1,-24.6%
